HCMV antiviral – inhibitors of human cytomegalovirus | activity change, negative = inhibition, % at 57.5 µM | 4.5% of 410,000 active | HFF cells, HCMV-luciferase reporter, 72 h; hits give low values; in the data active means activity change below about -60%; inconclusive means no clear call, values can overlap the other calls; inactive means above about -39%
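Inhibition of viral replication was scored as loss of reporter luminescence in HFFs infected with HCMV-luciferase (MOI 1 PFU/cell) for 72 h; compounds tested at 2 doses, normalized to buffer and Salinomycin controls.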
LASV entry inh – Lassa virus entry inhibition; Lassa virus pseudotype entry inhibition, cell reporter; Potency, µM (titrated, usually from 37.9 µM), for inactives: top-dose activity change, negative = inhibition, hits mostly inhibitors; 1.2% of 300,000 active; calls by dose curve; tested in HEK293 cells; further: potency means the concentration at half of the fitted maximal effect; nearly all actives have a fitted effect of over 50% in size
FMDV inh – foot and mouth disease virus antiviral activity. FMDV antiviral cell-based qHTS. Potency, µM (series often up to 57.9 µM), inactives show top-dose activity change, negative = inhibition, actives largely listed as inhibitors. 1.2% of 410,000 active; calls by dose curve; tested in HEK293T cells; further: read-out not given here; potency means the concentration at half of the fitted maximal effect; nearly all actives have a fitted effect of over 45% in size
MARV entry inh – inhibitors of Marburg virus binding or cell entry. Marburg virus pseudotyped entry inhibition, cell reporter. Potency, µM (doses to about 37.8 µM), for the others: at the highest dose activity change, negative = inhibition, hits mostly inhibitors. 1.8% of 300,000 active. AID 540276; calls by dose curve; tested in HEK293 cells; further: potency means the concentration at half of the fitted maximal effect
Active calls of the source: *; ? = inconclusive; / = not tested or not shown; [ ] = remark or other dose. The list is not random: actives were taken first. Their share in the collection is about 6.2%. On the % scale 0 is the no-effect control and ±100 the full control effect.

SMILES | HCMV antiviral | LASV entry inh | FMDV inh | MARV entry inh
CN(C)c1ccc(C=C2C=C(c3ccccc3)OC2=O)cc1 | -36.9 | / | 28.1% | /
CCCC(=O)Nc1ccc2nc(SCC(=O)N3CCOCC3)sc2c1 | 36.9 | 20.0%[46.1 µM] | 6.6% | ?
COc1ccc(-n2nnnc2SCC(=O)N2C(C)CCCC2C)c(OC)c1 (stereo not drawn) | -79.2* | -8.0% | / | -23.1%
C/C(=N\Nc1ncnc2sc(C)c(C)c12)c1ccccn1 | -101.5* | ? | 16.8% | 3.16µM*
CCCCCc1c(-c2cccc(Cl)c2)ncn1CCc1ccccc1OC | -6.3 | / | -26.8% | /
O=C(NCCN1CCOCC1)c1c(Cl)cccc1Cl | -9.9 | 20.4%[46.1 µM] | -5.1% | ?
O=C(/C=C/Nc1ccccc1Br)c1ccccn1 | -85.4* | 1.12µM* | 2.24µM* | ?
Cc1ccc(OCC(=O)Nc2cc(-c3nc4ccccc4[nH]3)ccc2C)c(C)c1 | -9.1 | -17.5%[46.1 µM] | -1.2% | -3.0%[46.1 µM]
O=C(COc1ccc(Br)cc1CO)Nc1ccc(S(=O)(=O)N2CCCC2)cc1 | ? | 0.2% | 35.5µM* | ?
CC(=O)NCC1CCCN(C(=O)c2oc3c(F)cccc3c2C)C1 (stereo not drawn) | -100.8* | / | 18.7% | /
CC(=O)N1CCN(c2ccc(NC(=O)c3ccc([N+](=O)[O-])o3)cc2Cl)CC1 | -98.4* | ? | 29.7% | ?
CCc1ccc(-c2cc(C)no2)cc1S(=O)(=O)Nc1ccccn1 | 16.1 | 17.7%[46.1 µM] | 69.2% | -14.4%[46.1 µM]
CCOC(=O)N1CCC(NC(=O)CSCc2nc(-c3ccc(OC)c(OC)c3)oc2C)CC1 | 70.6 | -24.8% | 7.2% | ?
O=C(CCc1cn(Cc2ccccc2Cl)c2ccccc12)NC1CCCCC1 | -72.1* | -28.5%[46.1 µM] | -12.9% | /
CC(=O)c1ccc(N2CCN(S(=O)(=O)c3cc(-c4onc(C)c4C)ccc3C)CC2)cc1 | -67.3* | -5.5%[46.1 µM] | ? | /
Cc1ccc(Cl)cc1NC(=O)N1CCC2(CC1)Oc1ccccc1C(=O)N2Cc1ccccc1F | 15.1 | / | -23.6% | -1.6%[46.1 µM]
COCCNc1nc(Nc2ccc(C)cc2C)c2sccc2n1 | -76.0* | / | ? | /
S=C(NCc1ccccc1)N1CCn2cccc2C1c1cccnc1 (stereo not drawn) | -71.5* | ? | 36.3% | ?
COc1ccccc1C(CNC(=O)c1cccc(S(=O)(=O)Nc2ccc(C)cc2)c1)N(C)C (stereo not drawn) | -76.4* | -16.4% | 7.2% | ?
O=C(Nc1cccc(F)c1)c1ccc2c(c1)N(Cc1ccccc1)C(=O)c1ccccc1S2(=O)=O | -88.6* | -19.6%[46.1 µM] | 0.0% | ?
CC(C)=C1SC(N2CCCCC2)=NC1=O | 60.4 | 7.1% | -3.6% | 4.1%
CC(C)OCCCNc1sc(S(=O)(=O)c2ccccc2)nc1S(=O)(=O)c1ccc(Cl)cc1 | -19.1 | -16.1%[46.1 µM] | 7.9% | -23.4%[46.1 µM]
CCCN(CC(=O)Nc1cc(Cl)cc(Cl)c1)CC(=O)Nc1ccc(F)c(F)c1F | -87.3* | ? | -22.8% | ?
CC(C)Cn1c(N)c(C(=O)CSc2nc3ncc(Cl)cc3[nH]2)c(=O)n(C)c1=O | -14.0 | ? | 15.8µM* | ?
Cc1ccc(C(=O)c2ccccc2C(=O)OCC(=O)Nc2ccc(SC(F)F)cc2)cc1 | -34.4 | 11.2µM* | -7.0% | ?
SMILES | HCMV antiviral | LASV entry inh | FMDV inh | MARV entry inh
CC1=CC(C)(C)Nc2ccc(OC(=O)CCN3C(=O)c4ccccc4C3=O)cc21 | -99.5* | ? | ? | ?
CN(C)c1ccc(/C=N/NC(=O)C[n+]2ccccc2)cc1 | 12.7 | -0.5%[46.1 µM] | 2.82µM* | 0.1%[46.1 µM]
O=C(Nc1ccccc1)C1=C[C@H](c2csc3ccccc23)C[C@H](OCCCCO)O1 | 15.0 | / | 12.2% | /
Cc1ccc(CNC(=O)c2ccc(N(C)S(=O)(=O)c3ccccc3)cc2)cc1 | -16.9 | ? | 23.6% | ?
O=C(CCCOc1ccc(Cl)cc1Cl)Nc1ccccc1C(=O)O | -27.5 | ? | -13.7% | 3.16µM*
COc1cc2ccnc(Cc3cccc(OC)c3OC)c2cc1OC | -71.5* | / | ? | 20.4%[46.1 µM]
CCOC(=O)c1ccc(N2C(=O)c3n[nH]c(-c4ccco4)c3C2c2ccc(O)c(OC)c2)cc1 (stereo not drawn) | -23.0 | -24.4%[46.1 µM] | ? | ?
COc1ccc(-c2nc(Cn3c(SCc4ccc(C)cc4)nc4cccnc43)c(C)o2)cc1OC | -97.8* | ? | -9.2% | /
Cc1onc(-c2ccccc2)c1C(=O)NC(=S)Nc1sc2c(c1C#N)CCCC2 | -25.3 | 5.2% | -21.0% | -1.9%
CC(C)(C)OC(=O)[C@H](Cc1ccccc1)NC(=O)c1nc[nH]c1C(=O)N[C@@H](CCCCN)C(=O)OC(C)(C)C | -67.9* | / | -10.4% | /
CC(C)(CC(=O)N1CCN(c2ccc(Cl)cc2)CC1)CC1=NS(=O)(=O)c2ccccc2N1 | ? | 11.2µM* | 0.0% | ?
Fc1ccc(Cn2nnnc2CN2CCN(C3CCCCC3)CC2)cc1 | -7.9 | -5.6% | -9.8% | -4.7%
CCCc1cc(=O)[nH]c(SCC(=O)NC(=O)OCC)n1 | ? | 23.7% | 11.0% | 10.7%
CCc1ccccc1NC(=O)N1CCc2c([nH]c3ccccc23)C1c1ccc(C)cc1 (stereo not drawn) | ? | ? | -9.9% | ?
CCN(CC)S(=O)(=O)c1cccc(NC(=O)c2cncc(Br)c2)c1 | -3.6 | / | -5.6% | /

High-throughput results (PubChem BioAssay)
